Key:
Test in all cases: PBM binding z-score (relative to random genomic background probes); higher = stronger binding; sequences stand for … in GC…GCGATTGACAGCGTAGAATGAAGG
[1] = test system: FXR:RXRa (NR concentration 270 nM, RXRa partner concentration 90 nM)
Outline: (§1)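 Ligand-free nuclear receptor dimers were bound for 1 h to custom Agilent 4×180K protein-binding microarrays. Detection used antibodies against each partner (one per run). Binding z-scores rest on regression-normalized fluorescence, with random background probes as the reference.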

[2] = test system: LXRa:RXRa (NR concentration 270 nM, RXRa partner concentration 90 nM)
Outline: as §1

[3] = test system: LXRa homodimer (NR concentration 270 nM)
Outline: as §1

[4] = test system: LXRb:RXRa (NR concentration 270 nM, RXRa partner concentration 90 nM)
Outline: as §1

[5] = test system: LXRb homodimer (NR concentration 270 nM)
Outline: as §1

[6] = test system: PPARa:RXRa (NR concentration 270 nM, RXRa partner concentration 90 nM)
Outline: as §1

[7] = test system: PPARg:RXRa (NR concentration 180 nM, RXRa partner concentration 90 nM)
Outline: as §1

[8] = test system: PPARg:RXRa 270nM:90nM, anti-RXR (NR concentration 270 nM, RXRa partner concentration 90 nM)
Outline: as §1

[9] = test system: PPARg:RXRa 30nM:10nM, anti-RXR (NR concentration 30 nM, RXRa partner concentration 10 nM)
Outline: as §1

[10] = test system: PPARg:RXRa 90nM:30nM, anti-RXR (NR concentration 90 nM, RXRa partner concentration 30 nM)
Outline: as §1

| Sequence | PBM binding z-score [1] | PBM binding z-score [2] | PBM binding z-score [3] | PBM binding z-score [4] | PBM binding z-score [5] | PBM binding z-score [6] | PBM binding z-score [7] | PBM binding z-score [8] | PBM binding z-score [9] | PBM binding z-score [10] |
| --- | --- | --- | --- | --- | --- | --- | --- | --- | --- | --- |
| CCGACTGGCGCAGAAAGGTTACCATACCATCCGG | 0.0917 | 0.658 | -0.132 | 0.749 | -1.07 | 1.8 | 0.613 | 1.16 | -0.315 | 0.337 |
| ACTAGTTGGTCAGCGGAGGTCACACACAATTCGG | 2.84 | 3.44 | 3.05 | 3.15 | 0.932 | 3.52 | 1.91 | 2.26 | 1.3 | 1.68 |
| GCTTGTAGATCAAGTTTAAGAAAGACTAAGCTAA | -0.477 | -0.231 | -0.318 | -0.15 | -0.39 | 0.142 | -0.204 | -0.0876 | -0.116 | -0.107 |
| TCATATAGGTAATACAGGTGAACGTCGGCATCTA | 0.964 | 1.09 | 0.498 | 1.15 | 0.51 | 1.98 | 1.72 | 2.78 | 4.08 | 3.27 |
| AGAATGAGGTTATTAAGATCAGGAAATTGCGGTC | 1.33 | 1.7 | 0.37 | 1.3 | -0.00704 | 2.59 | 1.63 | 1.8 | 0.356 | 1.47 |
| TCTAGTTGGTCAAAGGTCAGACACTCGAAATGCG | 4.59 | 4.69 | 2.66 | 4.41 | 1.43 | 5.67 | 11.3 | 9.55 | 11.6 | 11.6 |
| ATCTCTACGTAAAGATAGTTCAGTGAATGCAAAT | -0.547 | -0.0846 | 0.644 | 0.0178 | 0.419 | -0.229 | 0.493 | 0.104 | 0.0785 | 0.04 |
| CGTACAAGGTCAGAGAGGTCAGTGAATGCCGAGT | 6.42 | 5.64 | 3.38 | 4.41 | 0.711 | 5.09 | 4.76 | 4.98 | 1.97 | 3.42 |
| AGAATGAGGTTATTAAGATCCGGGAATTGCGGTC | 1.33 | 2.41 | -0.0229 | 1.24 | -0.217 | 2.49 | 1.06 | 1.15 | 0.0449 | 0.869 |
| GTACCAAGGTGAATTGGTCGTTGATGAGTAGGCG | 0.321 | 0.0311 | -0.495 | -0.18 | -0.792 | 0.557 | 0.383 | 0.173 | -0.286 | -0.112 |
| TAGCCTAGGTCATTGGGCCAGGATAGTACGCATC | 3.92 | 3.17 | 0.159 | 1.47 | -0.488 | 3.6 | 3.36 | 3.58 | 0.83 | 2.29 |
| TCTATTAGTTGATTAGTGCAACCGAAACAGCGGA | 0.567 | 0.676 | 0.422 | 0.608 | 0.403 | 0.779 | -0.179 | 2.12 | 3.55 | 2.78 |
| CCTTGCAGGCCAATCTGGGTCACTCAAGGCTTGA | 0.555 | 1.37 | -0.554 | 1.1 | -0.539 | 3.31 | 2.29 | 2.35 | -0.0639 | 1.2 |
| CGTCAATGTTCAAGGTAACGTAACAGAAAGCAGC | -0.00254 | -0.129 | -0.233 | 0.0792 | 0.0791 | -0.0522 | 0.532 | 0.03 | 0.263 | 0.00705 |
| ATCGAAAGGTCGTGGTGAGTATAGAGAAAGGGAA | 5.04 | 4.49 | 0.646 | 3.78 | 1.75 | 5.5 | 4.16 | 4.2 | 1.54 | 3.12 |
| TCGAGTAGGTTAGTCGGGGCATTAAGCCAACATA | -0.0253 | -0.0214 | -0.347 | 0.387 | -0.774 | 0.728 | 0.0278 | 0.922 | 1.05 | 1.18 |
| CCTCGGAGGACAACAGGAGGTCAGAGCCGCCAGA | 0.835 | 2.03 | 1.67 | 1.17 | -0.539 | 1.92 | 0.457 | 0.136 | -0.412 | -0.258 |
| CGTGCTAGGTCATGGTCAGCTAATCTACAGTATG | 3.55 | 2.46 | 0.0428 | 1.84 | -0.338 | 3.36 | 2.98 | 2.8 | 0.471 | 2.11 |
| TCATATAGGTAATACATGTGAAAGTCGGCATCTA | 0.838 | 1.1 | 0.394 | 0.937 | 0.272 | 1.43 | 1.42 | 2.35 | 3.69 | 3.13 |
| TCTCGGAGGACACGACGGTCAGAGCTTTCCAGAG | 0.205 | 0.0184 | -0.415 | -0.277 | -1.16 | 0.197 | -0.0353 | 0.515 | 1.6 | 1.3 |
| ACAGACAGGTGAGTGAAGGTAACTCAGCTGGACG | 0.377 | 0.0321 | -0.247 | -0.255 | -0.625 | 0.294 | 0.762 | 0.0476 | -0.138 | -0.304 |
| ATCTCTAGGTAAAGATGGTTCAGTGAATGCAAAT | -0.0028 | 0.987 | 0.171 | 0.3 | 0.169 | 0.594 | 0.37 | 0.607 | 0.44 | 0.679 |
| CCGAGTCGGTTATGGGGCATTCAGGCAACGGTGA | -0.323 | -0.235 | -0.49 | -0.14 | -0.656 | 0.438 | 0.463 | 1.66 | -0.306 | 0.771 |
